Laboratory results as given in the supplement of paper PMC4466140.

What follows are binders tested against AgAbp1 (assay: SPOT peptide array binding signal intensity (averaged, normalized) (arbitrary units (background-subtracted, floor 0; scale differs between SH3 domains)); higher = stronger binding of the SH3 domain to the peptide).
In short: (§1)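 The binding signal is the normalized, background-subtracted spot intensity averaged over replicates; its arbitrary units differ between domains. It was obtained by incubating 10 μg/ml GST-fused SH3 domains from four yeast species overnight at 4°C in TBS-based blocking buffer on cellulose membranes with synthetic 15-mer peptides, cysteines replaced by serines, then detecting with anti-GST antibody, HRP anti-mouse secondary and luminol.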
With SRYRRPLTLLLLKPF the “SPOT peptide array binding signal intensity” value was 16.

Each binder was assayed against AgBbc1 in the same assay as above.
In short: as §1
In the case of SRYRRPLTLLLLKPF, the “SPOT peptide array binding signal intensity” value is reported as 6.

What follows are binders tested against AgBem1-D1 in the same assay as above.
In short: as §1
In the case of SRYRRPLTLLLLKPF, the “SPOT peptide array binding signal intensity” value is reported as 0.5.

The binders below were run against AgBzz1-D1 in the same assay as above.
In short: as §1
For SRYRRPLTLLLLKPF, the “SPOT peptide array binding signal intensity” value was 23.

What follows are binders tested against AgBzz1-D2 in the same assay as above.
In short: as §1
SRYRRPLTLLLLKPF was tested, and the “SPOT peptide array binding signal intensity” value was 17.

The binders below were run against AgCyk3 in the same assay as above.
In short: as §1
In the case of SRYRRPLTLLLLKPF, the “SPOT peptide array binding signal intensity” value is reported as 1.

What follows are binders tested against AgFus1 in the same assay as above.
In short: as §1
SRYRRPLTLLLLKPF was tested, and the “SPOT peptide array binding signal intensity” value was 965.

What follows are binders tested against AgHof1 in the same assay as above.
In short: as §1
With SRYRRPLTLLLLKPF the “SPOT peptide array binding signal intensity” value was 13.8.

These binders were tested against AgHse1 in the same assay as above.
In short: as §1
In the case of SRYRRPLTLLLLKPF, the “SPOT peptide array binding signal intensity” value is reported as 1270.

The binders below were run against AgLsb1 in the same assay as above.
In short: as §1
In the case of SRYRRPLTLLLLKPF, the “SPOT peptide array binding signal intensity” value is reported as at most 0.

Each binder was assayed against AgLsb4 in the same assay as above.
In short: as §1
In the case of SRYRRPLTLLLLKPF, the “SPOT peptide array binding signal intensity” value is reported as 270.

Each binder was assayed against AgMyo5 in the same assay as above.
In short: as §1
For SRYRRPLTLLLLKPF, the “SPOT peptide array binding signal intensity” value was 0.5.

What follows are binders tested against AgNbp2 in the same assay as above.
In short: as §1
SRYRRPLTLLLLKPF was tested, and the “SPOT peptide array binding signal intensity” value was 97.5.

The binders below were run against AgRvs167 in the same assay as above.
In short: as §1
With SRYRRPLTLLLLKPF the “SPOT peptide array binding signal intensity” value was 5.17.

Each binder was assayed against AgSho1 in the same assay as above.
In short: as §1
SRYRRPLTLLLLKPF was tested, and the “SPOT peptide array binding signal intensity” value was 334.

The binders below were run against AgSla1-D1-D2 in the same assay as above.
In short: as §1
SRYRRPLTLLLLKPF was tested, and the “SPOT peptide array binding signal intensity” value was 40.

What follows are binders tested against AgSla1-D3 in the same assay as above.
In short: as §1
In the case of SRYRRPLTLLLLKPF, the “SPOT peptide array binding signal intensity” value is reported as 4.

These binders were tested against CaAbp1-D1 in the same assay as above.
In short: as §1
For SRYRRPLTLLLLKPF, the “SPOT peptide array binding signal intensity” value was 155.

The binders below were run against CaAbp1-D2 in the same assay as above.
In short: as §1
SRYRRPLTLLLLKPF was tested, and the “SPOT peptide array binding signal intensity” value was 128.

These binders were tested against CaBbc1 in the same assay as above.
In short: as §1
SRYRRPLTLLLLKPF was tested, and the “SPOT peptide array binding signal intensity” value was 38.

What follows are binders tested against CaBem1-D1 in the same assay as above.
In short: as §1
For SRYRRPLTLLLLKPF, the “SPOT peptide array binding signal intensity” value was 8.5.

These binders were tested against CaBzz1-D1 in the same assay as above.
In short: as §1
SRYRRPLTLLLLKPF was tested, and the “SPOT peptide array binding signal intensity” value was 26.5.

What follows are binders tested against CaBzz1-D2 in the same assay as above.
In short: as §1
In the case of SRYRRPLTLLLLKPF, the “SPOT peptide array binding signal intensity” value is reported as 14.2.

These binders were tested against CaCyk3 in the same assay as above.
In short: as §1
With SRYRRPLTLLLLKPF the “SPOT peptide array binding signal intensity” value was 9.

Each binder was assayed against CaFus1 in the same assay as above.
In short: as §1
With SRYRRPLTLLLLKPF the “SPOT peptide array binding signal intensity” value was 1410.

Each binder was assayed against CaHof1 in the same assay as above.
In short: as §1
For SRYRRPLTLLLLKPF, the “SPOT peptide array binding signal intensity” value was 0.5.

Each binder was assayed against CaHse1 in the same assay as above.
In short: as §1
In the case of SRYRRPLTLLLLKPF, the “SPOT peptide array binding signal intensity” value is reported as 80.8.

What follows are binders tested against CaLsb1 in the same assay as above.
In short: as §1
With SRYRRPLTLLLLKPF the “SPOT peptide array binding signal intensity” value was 2.5.

What follows are binders tested against CaLsb4 in the same assay as above.
In short: as §1
For SRYRRPLTLLLLKPF, the “SPOT peptide array binding signal intensity” value was 37.

The binders below were run against CaMyo5 in the same assay as above.
In short: as §1
In the case of SRYRRPLTLLLLKPF, the “SPOT peptide array binding signal intensity” value is reported as at most 0.

The binders below were run against CaNbp2 in the same assay as above.
In short: as §1
With SRYRRPLTLLLLKPF the “SPOT peptide array binding signal intensity” value was 870.

Each binder was assayed against CaRvs167 in the same assay as above.
In short: as §1
With SRYRRPLTLLLLKPF the “SPOT peptide array binding signal intensity” value was 66.8.

What follows are binders tested against CaRvs167-3 in the same assay as above.
In short: as §1
With SRYRRPLTLLLLKPF the “SPOT peptide array binding signal intensity” value was 141.

What follows are binders tested against CaSho1 in the same assay as above.
In short: as §1
With SRYRRPLTLLLLKPF the “SPOT peptide array binding signal intensity” value was 493.

The binders below were run against CaSla1-D1-D2 in the same assay as above.
In short: as §1
With SRYRRPLTLLLLKPF the “SPOT peptide array binding signal intensity” value was at most 0.

Each binder was assayed against CaSla1-D3 in the same assay as above.
In short: as §1
For SRYRRPLTLLLLKPF, the “SPOT peptide array binding signal intensity” value was 39.2.

The binders below were run against ScAbp1 in the same assay as above.
In short: as §1
SRYRRPLTLLLLKPF was tested, and the “SPOT peptide array binding signal intensity” value was 83.

These binders were tested against ScBbc1 in the same assay as above.
In short: as §1
SRYRRPLTLLLLKPF was tested, and the “SPOT peptide array binding signal intensity” value was 2.5.

What follows are binders tested against ScBem1-D1 in the same assay as above.
In short: as §1
For SRYRRPLTLLLLKPF, the “SPOT peptide array binding signal intensity” value was 10.

The binders below were run against ScBzz1-D1 in the same assay as above.
In short: as §1
In the case of SRYRRPLTLLLLKPF, the “SPOT peptide array binding signal intensity” value is reported as 13.

These binders were tested against ScBzz1-D2 in the same assay as above.
In short: as §1
For SRYRRPLTLLLLKPF, the “SPOT peptide array binding signal intensity” value was 74.5.

The binders below were run against ScCyk3 in the same assay as above.
In short: as §1
With SRYRRPLTLLLLKPF the “SPOT peptide array binding signal intensity” value was 28.

What follows are binders tested against ScFus1 in the same assay as above.
In short: as §1
With SRYRRPLTLLLLKPF the “SPOT peptide array binding signal intensity” value was 546.

Each binder was assayed against ScHof1 in the same assay as above.
In short: as §1
In the case of SRYRRPLTLLLLKPF, the “SPOT peptide array binding signal intensity” value is reported as 1.

The binders below were run against ScHse1 in the same assay as above.
In short: as §1
For SRYRRPLTLLLLKPF, the “SPOT peptide array binding signal intensity” value was 2310.

Each binder was assayed against ScLsb1 in the same assay as above.
In short: as §1
With SRYRRPLTLLLLKPF the “SPOT peptide array binding signal intensity” value was 12.5.

Each binder was assayed against ScLsb2 in the same assay as above.
In short: as §1
With SRYRRPLTLLLLKPF the “SPOT peptide array binding signal intensity” value was 2.

These binders were tested against ScLsb3 in the same assay as above.
In short: as §1
In the case of SRYRRPLTLLLLKPF, the “SPOT peptide array binding signal intensity” value is reported as 107.

The binders below were run against ScLsb4 in the same assay as above.
In short: as §1
SRYRRPLTLLLLKPF was tested, and the “SPOT peptide array binding signal intensity” value was 31.5.

What follows are binders tested against ScMyo3 in the same assay as above.
In short: as §1
For SRYRRPLTLLLLKPF, the “SPOT peptide array binding signal intensity” value was 0.5.

The binders below were run against ScMyo5 in the same assay as above.
In short: as §1
With SRYRRPLTLLLLKPF the “SPOT peptide array binding signal intensity” value was 0.5.

These binders were tested against ScNbp2 in the same assay as above.
In short: as §1
With SRYRRPLTLLLLKPF the “SPOT peptide array binding signal intensity” value was 234.

The binders below were run against ScPex13 in the same assay as above.
In short: as §1
With SRYRRPLTLLLLKPF the “SPOT peptide array binding signal intensity” value was 1.

What follows are binders tested against ScRvs167 in the same assay as above.
In short: as §1
With SRYRRPLTLLLLKPF the “SPOT peptide array binding signal intensity” value was 11.

What follows are binders tested against ScSho1 in the same assay as above.
In short: as §1
For SRYRRPLTLLLLKPF, the “SPOT peptide array binding signal intensity” value was 648.

The binders below were run against ScSla1-D1-D2 in the same assay as above.
In short: as §1
For SRYRRPLTLLLLKPF, the “SPOT peptide array binding signal intensity” value was 1.

These binders were tested against ScSla1-D3 in the same assay as above.
In short: as §1
In the case of SRYRRPLTLLLLKPF, the “SPOT peptide array binding signal intensity” value is reported as 8.

The binders below were run against SpAbp1-D1 in the same assay as above.
In short: as §1
With SRYRRPLTLLLLKPF the “SPOT peptide array binding signal intensity” value was 199.

Each binder was assayed against SpBbc1 in the same assay as above.
In short: as §1
In the case of SRYRRPLTLLLLKPF, the “SPOT peptide array binding signal intensity” value is reported as 6.25.

Each binder was assayed against SpBzz1-D1 in the same assay as above.
In short: as §1
In the case of SRYRRPLTLLLLKPF, the “SPOT peptide array binding signal intensity” value is reported as 18.

The binders below were run against SpBzz1-D2 in the same assay as above.
In short: as §1
SRYRRPLTLLLLKPF was tested, and the “SPOT peptide array binding signal intensity” value was at most 0.

The binders below were run against SpCyk3 in the same assay as above.
In short: as §1
SRYRRPLTLLLLKPF was tested, and the “SPOT peptide array binding signal intensity” value was 4.

These binders were tested against SpHof1 in the same assay as above.
In short: as §1
For SRYRRPLTLLLLKPF, the “SPOT peptide array binding signal intensity” value was 144.

Each binder was assayed against SpHof1-2 in the same assay as above.
In short: as §1
SRYRRPLTLLLLKPF was tested, and the “SPOT peptide array binding signal intensity” value was 21.8.

These binders were tested against SpHof1-3 in the same assay as above.
In short: as §1
In the case of SRYRRPLTLLLLKPF, the “SPOT peptide array binding signal intensity” value is reported as 686.

What follows are binders tested against SpHse1 in the same assay as above.
In short: as §1
SRYRRPLTLLLLKPF was tested, and the “SPOT peptide array binding signal intensity” value was 643.

These binders were tested against SpLsb1 in the same assay as above.
In short: as §1
For SRYRRPLTLLLLKPF, the “SPOT peptide array binding signal intensity” value was 3.

These binders were tested against SpLsb4 in the same assay as above.
In short: as §1
SRYRRPLTLLLLKPF was tested, and the “SPOT peptide array binding signal intensity” value was 67.

The binders below were run against SpMyo1 in the same assay as above.
In short: as §1
For SRYRRPLTLLLLKPF, the “SPOT peptide array binding signal intensity” value was 4.5.

The binders below were run against SpNbp2 in the same assay as above.
In short: as §1
In the case of SRYRRPLTLLLLKPF, the “SPOT peptide array binding signal intensity” value is reported as 374.

The binders below were run against SpPex13 in the same assay as above.
In short: as §1
In the case of SRYRRPLTLLLLKPF, the “SPOT peptide array binding signal intensity” value is reported as 11.5.

Each binder was assayed against SpRvs167 in the same assay as above.
In short: as §1
In the case of SRYRRPLTLLLLKPF, the “SPOT peptide array binding signal intensity” value is reported as 13.8.

These binders were tested against SpSla1-D1-D2 in the same assay as above.
In short: as §1
For SRYRRPLTLLLLKPF, the “SPOT peptide array binding signal intensity” value was 5.

Each binder was assayed against SpSla1-D3 in the same assay as above.
In short: as §1
SRYRRPLTLLLLKPF was tested, and the “SPOT peptide array binding signal intensity” value was 6.5.
